CtBP-E1A inh – inhibitors of CtBP/E1A interaction. AlphaScreen GST-E1A/His-CtBP binding, 1536-well; hits give low values. hit rate 0.49% among 340,000. activity change, % (test concentration not listed); in the data active = activity change below about -65%; inconclusive = mostly about -30% to -63%; also: % is scaled to controls: 0 for no effect and ±100 for the full control effect
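AlphaScreen with 125 nM GST-E1A and 125 nM His-CtBP (5X stocks) in Tris pH 8.0, 300 mM NaCl, BSA, Tween 20, TCEP. Compounds preincubated 2 h at 37 deg C, then glutathione donor/nickel acceptor beads added for 1 h at 37 deg C in dark.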
HP1b chromo inh – HP1-beta chromodomain-methylated histone interaction inhibition; P83916; AlphaScreen HP1-beta / biotin-H3K9me3 peptide binding; hit rate 0.56% among 390,000; Potency, µM (highest dose often 114 µM), for the others: at the top dose activity change, negative = inhibition, usual class: inhibitors; also: potency is read from the fitted curve at half-maximal effect; nearly all actives have a fitted effect of over 70% in size
Target sequence (P83916 whole entry, looked up): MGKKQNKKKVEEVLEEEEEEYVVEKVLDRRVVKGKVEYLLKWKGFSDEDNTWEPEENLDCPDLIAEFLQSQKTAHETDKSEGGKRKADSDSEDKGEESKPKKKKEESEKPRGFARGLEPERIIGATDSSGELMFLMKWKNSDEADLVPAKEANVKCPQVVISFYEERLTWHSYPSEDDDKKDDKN
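Compound inhibition of the preformed complex between 50 nM HP1-beta and 50 nM biotinylated H3K9me3 peptide was read by AlphaScreen. Buffer was PBS pH 7.4 with 0.01% Tween-20. Incubations ran 30 min at room temperature, with 10 ug/mL donor/acceptor beads.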
G9a inh – inhibitors of human histone lysine methyltransferase G9a | Potency, µM (series often up to 102 µM), without a hit: at the top dose activity, negative = inhibition, hits mostly inhibitors | G9a H3K9 monomethylation, AlphaScreen, 2 h | Q96KQ7 | AID 504332 | hit rate 8.8% among 350,000; also: potency is read from the fitted curve at half-maximal effect; % is scaled to controls: 0 for no effect and ±100 for the full control effect; nearly all actives have a fitted effect of over 75% in size
Target sequence (Q96KQ7 913-1193 limits assumed): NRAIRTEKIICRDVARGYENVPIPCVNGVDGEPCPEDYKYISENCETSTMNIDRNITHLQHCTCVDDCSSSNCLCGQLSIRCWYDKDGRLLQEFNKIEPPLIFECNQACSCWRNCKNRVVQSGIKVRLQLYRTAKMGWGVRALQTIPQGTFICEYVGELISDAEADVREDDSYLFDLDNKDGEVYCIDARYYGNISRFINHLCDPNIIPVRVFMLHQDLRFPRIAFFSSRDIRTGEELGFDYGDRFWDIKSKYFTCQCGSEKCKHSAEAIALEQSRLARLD
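AlphaScreen read-out: biotin-H3K9 peptide (500 nM) methylation by 20 nM enzyme with 20 uM SAM, 2 h at room temperature after 15 min compound preincubation; anti-monomethyl H3K9 antibody plus donor/acceptor beads, 10 min dark.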
JMJD2A Tudor inh – JMJD2A Tudor domain (human) inhibition. AlphaScreen JMJD2A-Tudor / H3K4me3 peptide binding. Potency, µM (highest dose often 114 µM), inactives show at the highest dose activity change, negative = inhibition, actives largely listed as inhibitors. hit rate 4.4% among 390,000. AID 504339; also: potency is read from the fitted curve at half-maximal effect; % is scaled to controls: 0 for no effect and ±100 for the full control effect; nearly all actives have a fitted effect of over 50% in size
Six1-Eya2 blk – blocks human Six1 binding to Eya2; Q15475+O00167; AlphaScreen GST-Six1/His-Eya2 binding, biochemical; hits give low values; activity change, % (test concentration not listed); hit rate 0.56% among 360,000; in the data active = activity change below about -65%; inconclusive = mostly about -30% to -63%; also: % is scaled to controls: 0 for no effect and ±100 for the full control effect
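AlphaScreen with GST-Six1 and His-Eya2 (5X mix: 250 nM and 500 nM), glutathione donor and nickel acceptor beads; buffer 50 mM Tris pH 8.0, 300 mM NaCl, 1 mM TCEP; 1 h at 37 C in the dark.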
BAZ2B block – blocks human BAZ2B; AID 504333; hit rate 4.4% among 360,000; Q9UIF8; Potency, µM (highest dose often 114 µM), for inactives: at the top dose activity change, negative = inhibition, most hits filed as inhibitors; AlphaScreen BAZ2B-H3K14Ac peptide displacement; also: potency is read from the fitted curve at half-maximal effect; % is scaled to controls: 0 for no effect and ±100 for the full control effect; nearly all actives have a fitted effect of over 60% in size
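In this displacement format the biotinylated H3(5-23) peptide acetylated at Lys14 serves as ligand at 50 nM, with BAZ2B at 50 nM in PBS pH 7.4 containing 0.01% Tween-20. Donor and acceptor beads are 10 ug/mL final.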
* hit, by the source's call; ? = inconclusive; . = no result shown; [ ] = dose if it differs, or a comment. The list is not random: actives were taken first. Their share in the collection is about 10%. Unless noted, calls follow the shape of the dose curve; as a rule, active = well fitted inhibition curve with a large enough effect; inconclusive = small, poorly fitted or top-dose-only effect; inactive = no such curve, though single readings can be large or run the other way.

SMILES	CtBP-E1A inh	HP1b chromo inh	G9a inh	JMJD2A Tudor inh	Six1-Eya2 blk	BAZ2B block
Cc1ccc(C)c(/C=N/Nc2nc3ccccc3c(=O)n2O)c1	-2	-13%	28µM*	-11%	4	1%
COc1ccc(C2C=C(C)Nc3nc(SC)nn32)cc1 (stereo not given)	?	38%	56µM*	-18%	?	0%
Cc1nn(C(=O)CCCn2cc([N+](=O)[O-])cn2)c(C)c1Cl	-2	2%	-32%	20µM*	0	6%
O=c1cc(CSc2nnc(Nc3ccccc3F)s2)nc2sccn12	2	8%	?	-13%	-1	-23%
O=C(c1ccco1)N1CCC2(CC1)CCN(c1ccc(-c3ccccc3)cc1)CC2	.	.	-5%[12.7 µM]	.	.	.
CN(CC(=O)Nc1ccc(F)cc1)C(=O)CCc1nc2sc3c(c2c(=O)[nH]1)CCCC3	-1	15%	56µM*	-30%	0	-4%
CCOC(=O)C(=NCCCN(C)C)NNc1ccc(Br)cc1	.	-3%	7.1µM*	-11%	6	4%
O=c1cc(O)c2ccccc2n1Cc1ccccc1	4	16%	-2%[59 µM]	-22%	2	-34%
O=C(O)c1ccc(/C=N/N2CCN(Cc3ccccc3)CC2)cc1	5	29%	?	-5%	0	89µM*
Cc1noc(C)c1-c1nc(N2CCN(C)CC2)c2ccccc2n1	.	.	0%[0.501 µM]	.	.	.
Cc1nc2ccc(C(=O)O)cc2c2c1CC(C)S2 (stereo not given)	-1	-33%	?	?	-26	71µM*
CN1OC[C@@H]2CN3C(=O)N(c4ccccc4)c4ccccc4[C@@H]3C[C@@H]21	1	.	.	.	7	.
COC(=O)/C=C/S(=O)(=O)c1ccc(NC(C)=O)cc1	-6	23%	8.9µM*	6%	1	.
Cc1nc(NC(=O)C2CC2)sc1C(=O)Nc1ccccc1	2	16%	.	-7%	-6	5%
O=C(CCNC(=O)c1ccc(Br)cc1)Nc1ccc(S(=O)(=O)Nc2ncccn2)cc1	9	23%	-12%[2.33 µM]	-10%	-2	7%
CCCS(=O)(=O)NC(=O)C1(C)CCN(C(=O)c2c(F)ccc(C)c2F)C1 (stereo not given)	-21	.	.	.	9	.
CCCCNC(=O)C1(O)c2cc(Br)ccc2NC(=O)N1c1cccc(OC)c1 (stereo not given)	-1	7%	6%	-3%	-1	-2%
CCCOc1ccc(-c2cc(C(F)(F)F)c(C#N)c(SCC(=O)O)n2)cc1	0	59%	-36%	-6%	-3	4%
CCCCC1(c2ccc(F)cc2)NC(=O)N(CC(=O)N2CCN(C(=O)c3ccco3)CC2)C1=O (stereo not given)	0	18%	-2%	-14%	-1	-31%
CC(C)NC[C@H](O)c1cc(O)cc(O)c1	.	.	-6%[12.7 µM]	.	.	.
O=C(NNc1nc2ccc(Cl)cc2s1)c1cc(-c2cccs2)nc2ccccc12	-2	49%	-9%	?	-9	-34%
CC#CC[N+](C)(C)CCCCCCCCCC	12	35%	12%[12.7 µM]	-2%	11	8%
CC(=O)c1ccc(OCc2cc(C(=O)N(C)CC3COc4ccccc4O3)no2)cc1 (stereo not given)	5	.	.	.	-5	.
Cc1ccc(CN2CCC(CNc3ncnc4onc(-c5ccc(F)cc5)c34)CC2)cc1	.	25%	-6%[59 µM]	-5%	.	0%[57.1 µM]
N=C(N)SCc1ccccn1	?	-4%	?	22µM*	-29	35µM*
SMILES	CtBP-E1A inh	HP1b chromo inh	G9a inh	JMJD2A Tudor inh	Six1-Eya2 blk	BAZ2B block
S=c1[nH]nc(-c2cc(-c3ccccc3)n[nH]2)n1/N=C/C(Br)=C/c1ccccc1	-10	18%	22µM*	56µM*	-26	10µM*
CN(C(=O)N1CCN(c2ccccn2)CC1)c1ccccc1	-3	22%	-32%[59 µM]	-6%	7	-5%
O=C1C(=O)N(CCN2CCOCC2)C(c2cccnc2)/C1=C(/O)c1ccccc1 (stereo not given)	.	.	-6%[12.7 µM]	.	.	-9%
COc1cc(NC(=O)c2ccc3c(Cl)c4c(nc3c2)CCC4)cc(OC)c1OC	.	18%	28µM*	-21%	.	-3%
COc1ccc(C2(CNC(=O)c3ccccc3[N+](=O)[O-])CCOCC2)cc1	1	42%	40µM*	-12%	0	-7%
Cc1ccc(NC(=S)N2CCOCC2)cc1	2	28%	-3%[59 µM]	5%[57.1 µM]	-8	5%
CCC(=O)O[C@@H]1[C@H](C)O[C@H](O[C@H]2[C@@H](N(C)C)[C@H](O)[C@@H](O[C@@H]3[C@@H](CC=O)C[C@@H](C)[C@@H](O)/C=C\C=C/C[C@@H](C)OC(=O)C[C@@H](OC(=O)CC)[C@H]3OC)O[C@H]2C)C[C@]1(C)O	.	.	20%[21.5 µM]	.	.	.
Cc1cc2c(s1)c1cnn(Cc3c(F)ccc(F)c3F)c(=O)c1n2C	.	.	.	-5%	.	.
CC(C)NC(=O)Nc1cccc2c1O[C@H](CN(C)C(=O)NC1CCCCC1)[C@H](C)CN([C@H](C)CO)C2=O	-21	11%	.	-35%	4	.
CC(=O)c1cccc(OCC(O)CNCC2COc3ccccc3O2)c1 (stereo not given)	8	50µM*	26%[0.501 µM]	0.79µM*	-4	32µM*
Cc1ccc(S(=O)(=O)N/N=C\c2ccc3c(c2)OCO3)cc1	6	28%	10%	-13%	-1	-6%[57.1 µM]
Cc1ncc2c(c1OC(=O)c1ccccc1)COC(C)(C)OC2	-1	29%	5%	-9%	0	4%
Cc1ccc(OCc2nc(C#N)c(N3CCCCC3)o2)cc1	-26	?	40µM*	?	-17	28µM*
CN1C(=O)/C(=C/c2ccc(O)c([N+](=O)[O-])c2)NC1=S	0	2%	40µM*	-32%	-6	?
O=C(NNc1nc2cc3c(cc2s1)OCO3)c1ccc(F)cc1	-15	3%	8.9µM*	-20%	0	16%
O=C(Nc1nc2n(n1)C(c1ccccc1)C=C(c1ccccc1)N2)c1ccco1 (stereo not given)	-19	15%	22µM*	-29%	0	25µM*
FC(F)(F)c1cccc(N2CCN(c3nc4ccccc4n4cnnc34)CC2)c1	.	41%	6%[59 µM]	-7%	.	2%
O=S(=O)(/C=C/c1ccccc1)N1CCN(Cc2ccccc2)CC1	6	30%	22%	-6%	0	-14%
CSc1nsc(SCC(=O)Nc2nc3ccccc3s2)n1	2	29%	5%[59 µM]	-17%	0	3%
COc1cc(C2CC(=O)N3CN(c4ccccc4C)CSC3=C2C#N)cc(OC)c1OC (stereo not given)	.	.	1.4µM*	.	.	?
CCN(CC)C(=O)Cn1c(=O)n(-c2ccccc2)c(=O)n1CC(=O)N(CC)CC	9	30%	3%[59 µM]	-12%	2	-25%
COC(=O)c1c(NC(=O)CN2C(=O)c3ccccc3C2=O)sc(Cc2ccc3c(c2)OCO3)c1C	-9	-8%	50µM*	-2%	-18	-6%

Bioassay records as filed in PubChem.
